# For some of these results: Potency and affinity values are given separately.
# Legend:
# Set-up in all cases: scale not given: direction of the effect not stated beside the values
# [1] = target: Protein translocase subunit SecA (Escherichia coli (strain K12)) (UniProt P10408); assay: Assay to Identify E. coli SecA ATPase Inhibitors; format: functional; details: 30 µM
# [2] = target: T1, Ubiquitin-activating enzyme e1, putative (Leishmania donovani (strain BPK282A1)) (UniProt E9BSI1); assay: Leishmania donovani Ubiquitin Activating Enzyme (LdE1); format: functional; details: 30 µM
# T1 sequence (whole entry): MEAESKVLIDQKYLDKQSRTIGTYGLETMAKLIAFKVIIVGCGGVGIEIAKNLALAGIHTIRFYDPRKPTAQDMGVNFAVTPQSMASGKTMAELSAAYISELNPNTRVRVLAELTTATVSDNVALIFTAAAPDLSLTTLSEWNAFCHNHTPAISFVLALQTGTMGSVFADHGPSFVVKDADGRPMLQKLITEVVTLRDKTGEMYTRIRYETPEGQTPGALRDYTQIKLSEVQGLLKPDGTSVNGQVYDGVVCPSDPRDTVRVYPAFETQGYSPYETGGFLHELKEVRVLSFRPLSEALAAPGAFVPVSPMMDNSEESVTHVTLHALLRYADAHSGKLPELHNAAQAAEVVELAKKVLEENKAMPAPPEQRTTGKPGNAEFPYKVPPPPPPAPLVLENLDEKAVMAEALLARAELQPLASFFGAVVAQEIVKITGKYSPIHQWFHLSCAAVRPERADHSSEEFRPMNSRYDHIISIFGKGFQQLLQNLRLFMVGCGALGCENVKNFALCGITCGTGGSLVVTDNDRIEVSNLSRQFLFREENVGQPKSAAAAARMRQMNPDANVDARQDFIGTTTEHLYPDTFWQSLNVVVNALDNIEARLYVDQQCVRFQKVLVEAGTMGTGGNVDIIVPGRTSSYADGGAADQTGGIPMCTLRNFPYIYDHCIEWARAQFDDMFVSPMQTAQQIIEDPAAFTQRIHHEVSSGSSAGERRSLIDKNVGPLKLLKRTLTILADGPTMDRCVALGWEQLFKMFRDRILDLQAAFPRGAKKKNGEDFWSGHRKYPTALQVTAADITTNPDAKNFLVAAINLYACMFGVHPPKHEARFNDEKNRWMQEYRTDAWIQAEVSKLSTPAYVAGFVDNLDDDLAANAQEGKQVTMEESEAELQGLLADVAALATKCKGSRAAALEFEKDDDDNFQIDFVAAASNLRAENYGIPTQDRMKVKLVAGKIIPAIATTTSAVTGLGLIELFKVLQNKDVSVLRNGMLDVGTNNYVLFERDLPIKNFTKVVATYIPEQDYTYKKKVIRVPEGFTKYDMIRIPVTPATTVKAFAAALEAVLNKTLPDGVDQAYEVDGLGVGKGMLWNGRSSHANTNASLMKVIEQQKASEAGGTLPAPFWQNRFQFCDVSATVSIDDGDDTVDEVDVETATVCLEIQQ
# [3] = target: Sialic acid-binding Ig-like lectin 9 (Homo sapiens) (UniProt Q9Y336); assay: Hs-Siglec9 ALPHAscreen SOP 20170721; details: 10 µM
# Chain of Sialic acid-binding Ig-like lectin 9 (Homo sapiens) (Q9Y336 whole entry): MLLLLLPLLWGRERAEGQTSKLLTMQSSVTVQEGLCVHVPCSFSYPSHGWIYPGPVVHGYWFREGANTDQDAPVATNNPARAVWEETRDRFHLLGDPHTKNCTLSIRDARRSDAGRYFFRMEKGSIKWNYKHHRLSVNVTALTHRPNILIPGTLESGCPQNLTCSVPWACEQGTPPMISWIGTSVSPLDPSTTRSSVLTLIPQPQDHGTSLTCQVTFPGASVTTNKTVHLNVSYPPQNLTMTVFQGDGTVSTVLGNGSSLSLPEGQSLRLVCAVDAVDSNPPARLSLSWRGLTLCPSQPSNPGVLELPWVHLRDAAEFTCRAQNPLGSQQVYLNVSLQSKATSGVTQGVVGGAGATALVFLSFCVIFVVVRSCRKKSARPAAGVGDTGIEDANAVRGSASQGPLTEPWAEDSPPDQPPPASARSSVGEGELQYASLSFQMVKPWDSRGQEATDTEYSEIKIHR
# [4] = test system: Trypanosoma cruzi; assay: Trypanosoma cruzi phosphomannomutase and mannose-1-phosphate guanylyltransferase assay; format: functional; details: 10 µM
# [5] = target: T2, Arginase-2, mitochondrial (Homo sapiens) (UniProt P78540); assay: in vitro enzyme assay to detect the production of urea directly proportional to the activity of Arginase II; format: functional; details: 33.3 µM; further: in the data most compounds retested in dose-response had high values
# T2 sequence (whole entry): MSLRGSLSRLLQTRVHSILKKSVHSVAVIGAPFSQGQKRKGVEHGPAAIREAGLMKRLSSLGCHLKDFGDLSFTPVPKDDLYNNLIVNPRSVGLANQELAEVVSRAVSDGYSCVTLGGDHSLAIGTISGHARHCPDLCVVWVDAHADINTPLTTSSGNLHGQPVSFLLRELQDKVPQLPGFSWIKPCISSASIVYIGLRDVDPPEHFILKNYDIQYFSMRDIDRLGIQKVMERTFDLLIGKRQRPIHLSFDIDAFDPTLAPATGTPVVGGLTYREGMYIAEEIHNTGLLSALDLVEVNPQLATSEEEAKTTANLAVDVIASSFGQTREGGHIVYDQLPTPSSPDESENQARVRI
# [6] = target: T3, Proteasome subunit beta (Trypanosoma cruzi) (UniProt O96673); assay: Trypanosoma cruzi proteasome chymotrypsin-like activity (TcProtChymo) assay.; further: in the data most compounds retested in dose-response had high values; format: functional; details: 9.37 µM
# T3 sequence (whole entry): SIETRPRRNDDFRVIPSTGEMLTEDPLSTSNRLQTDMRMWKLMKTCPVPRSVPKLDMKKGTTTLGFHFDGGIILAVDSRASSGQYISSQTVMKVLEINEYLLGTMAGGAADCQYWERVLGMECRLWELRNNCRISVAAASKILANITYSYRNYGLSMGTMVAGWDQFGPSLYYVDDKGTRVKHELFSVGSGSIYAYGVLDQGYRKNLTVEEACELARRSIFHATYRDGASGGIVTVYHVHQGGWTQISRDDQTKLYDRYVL
# [7] = species: Homo sapiens; assay: To identify inhibition of the IFN signalling (Jak-Stat) pathway via expression of an eGFP reporter gene under the control of an IFN-stimulated response element (ISRE) containing MxA promoter.; format: functional; details: 30 µM
# [8] = target: T4, Tyrosyl-tRNA synthetase, putative (Trypanosoma cruzi (strain CL Brener)) (UniProt Q4DSP6); assay: Trypanosoma cruzi tyrosyl tRNA synthetase (TcYRS) _High Tyrosine SOP; format: functional; details: 30 µM; further: in the data most compounds retested in dose-response had high values
# T4 sequence (whole entry): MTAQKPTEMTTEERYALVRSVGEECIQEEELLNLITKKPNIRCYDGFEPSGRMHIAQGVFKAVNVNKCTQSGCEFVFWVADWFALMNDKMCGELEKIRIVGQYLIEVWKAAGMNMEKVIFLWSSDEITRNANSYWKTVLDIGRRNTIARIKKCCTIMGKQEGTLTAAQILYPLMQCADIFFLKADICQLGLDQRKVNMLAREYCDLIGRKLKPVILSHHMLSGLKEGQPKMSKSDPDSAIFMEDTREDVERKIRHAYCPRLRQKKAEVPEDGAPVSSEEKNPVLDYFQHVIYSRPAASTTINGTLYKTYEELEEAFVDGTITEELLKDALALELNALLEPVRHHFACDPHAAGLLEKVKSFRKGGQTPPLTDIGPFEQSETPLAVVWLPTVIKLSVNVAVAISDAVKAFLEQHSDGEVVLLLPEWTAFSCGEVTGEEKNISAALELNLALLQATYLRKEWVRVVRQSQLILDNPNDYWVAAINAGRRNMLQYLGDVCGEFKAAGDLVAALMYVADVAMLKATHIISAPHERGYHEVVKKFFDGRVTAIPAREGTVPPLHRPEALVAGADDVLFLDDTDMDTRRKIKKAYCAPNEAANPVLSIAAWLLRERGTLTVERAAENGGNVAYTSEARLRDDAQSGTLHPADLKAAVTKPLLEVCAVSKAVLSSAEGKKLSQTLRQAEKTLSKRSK
# [9] = target: T4, Tyrosyl-tRNA synthetase, putative (Trypanosoma cruzi (strain CL Brener)); assay: Trypanosoma cruzi tyrosyl tRNA synthetase (TcYRS) SOP; format: functional; details: 30 µM
# [10] = target: Chromo domain-containing protein 1 (Saccharomyces cerevisiae (strain ATCC 204508 / S288c) (Baker's yeast)) (UniProt P32657); assay: ScCHD-1 Enzyme Inhibition Assay; format: functional; details: 30 µM; further: in the data most compounds retested in dose-response had high values
# Chain of Chromo domain-containing protein 1 (Saccharomyces cerevisiae (strain ATCC 204508 / S288c) (Baker's yeast)) (P32657 whole entry, the tested form may be a part): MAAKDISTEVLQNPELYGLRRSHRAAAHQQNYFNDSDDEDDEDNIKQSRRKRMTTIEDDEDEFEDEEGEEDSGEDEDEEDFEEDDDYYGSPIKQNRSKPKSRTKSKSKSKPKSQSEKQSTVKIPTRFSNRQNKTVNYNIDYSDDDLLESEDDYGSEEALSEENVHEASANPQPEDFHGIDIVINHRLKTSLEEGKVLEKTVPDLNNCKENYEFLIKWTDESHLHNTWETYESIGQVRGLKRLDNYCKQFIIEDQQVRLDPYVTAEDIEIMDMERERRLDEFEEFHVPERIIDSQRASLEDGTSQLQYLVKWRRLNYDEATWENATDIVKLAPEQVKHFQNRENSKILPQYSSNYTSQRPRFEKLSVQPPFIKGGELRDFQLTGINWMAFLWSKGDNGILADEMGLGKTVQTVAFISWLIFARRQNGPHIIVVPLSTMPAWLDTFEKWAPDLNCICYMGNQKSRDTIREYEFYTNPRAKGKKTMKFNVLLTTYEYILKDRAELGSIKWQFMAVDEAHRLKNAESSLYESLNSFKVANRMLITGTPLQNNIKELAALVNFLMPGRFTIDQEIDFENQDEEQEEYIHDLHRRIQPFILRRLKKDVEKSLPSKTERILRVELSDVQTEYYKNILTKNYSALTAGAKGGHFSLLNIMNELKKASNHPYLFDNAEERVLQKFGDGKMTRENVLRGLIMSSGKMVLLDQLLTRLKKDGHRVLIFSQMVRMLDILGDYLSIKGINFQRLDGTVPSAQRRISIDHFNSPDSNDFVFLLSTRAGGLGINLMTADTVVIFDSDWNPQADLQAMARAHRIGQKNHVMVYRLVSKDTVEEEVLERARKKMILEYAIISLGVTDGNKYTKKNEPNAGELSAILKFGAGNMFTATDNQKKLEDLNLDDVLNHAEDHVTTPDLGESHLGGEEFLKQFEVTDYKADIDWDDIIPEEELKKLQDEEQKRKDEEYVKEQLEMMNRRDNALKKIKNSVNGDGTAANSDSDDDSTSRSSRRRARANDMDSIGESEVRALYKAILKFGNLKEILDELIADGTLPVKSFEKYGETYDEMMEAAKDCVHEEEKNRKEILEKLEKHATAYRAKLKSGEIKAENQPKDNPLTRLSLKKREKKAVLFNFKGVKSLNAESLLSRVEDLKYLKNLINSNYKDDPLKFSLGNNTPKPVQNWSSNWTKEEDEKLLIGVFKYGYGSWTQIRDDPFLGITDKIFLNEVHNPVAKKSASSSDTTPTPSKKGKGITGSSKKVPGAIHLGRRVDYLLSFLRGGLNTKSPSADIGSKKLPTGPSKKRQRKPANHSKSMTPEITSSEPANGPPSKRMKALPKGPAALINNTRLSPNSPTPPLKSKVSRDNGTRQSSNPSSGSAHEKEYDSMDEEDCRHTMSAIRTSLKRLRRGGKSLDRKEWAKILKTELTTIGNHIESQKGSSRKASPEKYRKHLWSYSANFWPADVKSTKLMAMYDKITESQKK
# Chain of Protein translocase subunit SecA (Escherichia coli (strain K12)) (P10408 whole entry): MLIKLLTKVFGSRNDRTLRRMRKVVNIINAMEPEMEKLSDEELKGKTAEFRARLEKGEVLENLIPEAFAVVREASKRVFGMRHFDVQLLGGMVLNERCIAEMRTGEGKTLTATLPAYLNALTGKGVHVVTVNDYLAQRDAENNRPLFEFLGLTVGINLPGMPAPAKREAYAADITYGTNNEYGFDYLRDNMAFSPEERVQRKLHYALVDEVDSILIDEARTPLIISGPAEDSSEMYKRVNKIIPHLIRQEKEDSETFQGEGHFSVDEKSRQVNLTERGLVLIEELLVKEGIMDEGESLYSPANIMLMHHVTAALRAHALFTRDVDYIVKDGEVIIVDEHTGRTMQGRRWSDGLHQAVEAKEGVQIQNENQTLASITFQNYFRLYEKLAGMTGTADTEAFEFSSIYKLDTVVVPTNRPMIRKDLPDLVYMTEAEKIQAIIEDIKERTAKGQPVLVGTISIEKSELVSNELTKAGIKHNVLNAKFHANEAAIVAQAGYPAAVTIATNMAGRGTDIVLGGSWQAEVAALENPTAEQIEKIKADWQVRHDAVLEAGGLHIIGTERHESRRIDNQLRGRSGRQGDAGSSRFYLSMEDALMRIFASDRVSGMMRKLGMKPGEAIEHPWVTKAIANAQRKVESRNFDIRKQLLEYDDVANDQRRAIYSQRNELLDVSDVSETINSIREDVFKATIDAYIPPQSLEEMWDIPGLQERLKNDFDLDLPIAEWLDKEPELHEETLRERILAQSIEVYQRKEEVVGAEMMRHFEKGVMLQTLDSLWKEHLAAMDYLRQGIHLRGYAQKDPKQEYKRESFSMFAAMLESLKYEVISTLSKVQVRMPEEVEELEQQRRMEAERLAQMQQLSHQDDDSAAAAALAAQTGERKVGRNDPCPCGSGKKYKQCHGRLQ
SMILES,Percent Effect [1],Percent Effect [2],Percent Effect [3],Percent Effect [4],Percent Effect [5],Percent Effect [6],Percent Effect [7],Percent Effect [8],Percent Effect [9],Percent Effect [10]
Cc1nc(CN2CCN(Cc3ccoc3)Cc3cccnc32)cs1,-1.42%,-1.3%,-2.07%,-2.82%,-4.45%,12.3%,10.4%,1.58%,-5.13%,1.4%
NC(=O)c1ccc(S(=O)(=O)NC(=O)COc2ccc3c(c2)CCC3)cc1,-4.96%,7.69%,-3.01%,8.54%,0.82%,4.01%,4.26%,3.35%,10.8%,6.22%
Cc1nc(CN2CCC(N(C)Cc3noc(C4CC4)n3)C2)oc1C (stereo not given),0.865%,18.2%,0.312%,1.31%,0.205%,18.8%,12.6%,12.8%,28.2%,-10.9%
CCn1ccnc1CN1CCCN(C(=O)c2cccc(C#N)c2)CC1,0.122%,2.56%,-6.11%,7.79%,7.38%,0.939%,9.49%,1.44%,1.21%,1.21%
CCCc1cc(C(=O)N2CCOC(c3nc(-c4cccs4)no3)C2)no1 (stereo not given),-3.79%,9.33%,6.29%,3.55%,2.21%,7.55%,17%,-12.7%,2.5%,-19.9%
CCn1ncc(Br)c1CN(C)S(=O)(=O)c1ccc(C)cc1,0.567%,6.67%,-0.565%,3.35%,6.2%,15.3%,14%,4.23%,10%,-22%
Cc1nn(-c2ccccc2)cc1C(=O)N1CCCN2CCCC2C1 (stereo not given),-4.61%,10.7%,5.72%,-0.201%,0.887%,7.21%,3.25%,7.89%,12.8%,-14.7%
CCc1nccn1C1CCCN(C(=O)c2csc(NC(C)=O)n2)C1 (stereo not given),-3.11%,15.6%,14.2%,-2.98%,0.205%,8.95%,-1.12%,4.9%,11.8%,-7.02%
Cn1cccc1-c1cc(C(=O)N2CC(c3cccnc3)C2)[nH]n1,-12.9%,2.7%,4.47%,-2.81%,1.05%,5.65%,32.9%,-1.6%,0%,0.144%
CCN1CCN(c2ccc(CNC(=O)c3ccc(Cl)o3)cn2)CC1,-0.96%,21.3%,-3.96%,2.41%,6.21%,18.4%,0.841%,7.89%,15.4%,-10.4%
Cn1cc(CN2C[C@@H]3COC[C@]3(CNC(=O)c3ccsc3)C2)cn1,-3%,-1.3%,16.9%,-3.6%,-5.26%,9.27%,-6.13%,-1.58%,0%,-2.4%
CC(C)n1ccnc1C1CCN(C(=O)C2COc3ccccc3O2)CC1 (stereo not given),-9.12%,5.41%,10.4%,7.08%,12.9%,13.2%,-5.55%,7.98%,14.6%,-3.02%
O=S(=O)(C1CC1)N1CCC2(CC1)CC(Oc1cccnc1)CO2 (stereo not given),-7.74%,9.09%,4.03%,2.43%,-3.24%,-1.15%,-0.725%,3.68%,0%,-0.139%
Cc1ccc(C(=O)N2CCC3(CC2)CCN(CCN(C)C)C3=O)cn1,-3.6%,6.49%,-4.15%,-1.31%,-0.457%,6.44%,11.3%,7.73%,7.5%,-6.63%
O=C(c1cc(Cl)c2c(c1)OCO2)N1CCCC(n2ccnc2)C1 (stereo not given),-2.43%,5.33%,3.84%,2.01%,0%,7.72%,9.8%,-6.84%,5.13%,-5.15%
c1cnnc(N2CCCC(NCc3cn4ccccc4n3)C2)c1 (stereo not given),4.38%,23.4%,-9.09%,-10.8%,-1.43%,26.5%,17%,8.82%,11.8%,-10.5%
COC[C@@]12CC[C@@H](N3CCOCC3)C[C@H]1CCN(c1ncccc1Cl)C2,-6.53%,13.5%,12.5%,4.56%,10.8%,7.02%,2.53%,5.85%,19.5%,-2.53%
CCCc1c(C(=O)NC2CCCC2)nnn1-c1ccc(OC)cc1,107%,17.3%,-6.12%,0%,6.2%,8.37%,27%,-1.06%,7.5%,-16.8%
Cc1c[nH]cc1C(=O)N1CCN(CCc2cccs2)CC1,-4.85%,5.13%,-6.52%,3.29%,2.05%,-3.67%,3.15%,5.26%,8.43%,0.816%
CN1CC(=O)N(c2ccccc2)CC12CCN(CC1CC1)C2 (stereo not given),-2.12%,-1.3%,-3.04%,-6.13%,1.22%,10.5%,-3.51%,-0.526%,0%,-0.704%
Cc1ccc(F)cc1C(=O)N1C[C@@H](CN2CCOCC2)[C@@H](CO)C1,-9.2%,8.11%,5.12%,2.23%,4.54%,9.76%,2.21%,5.85%,9.76%,-3.39%
Cc1nsc(NC(=O)N2CCN(Cc3ccc(F)cc3)C(=O)C2)n1,-3.7%,-10.8%,-0.0827%,-0.291%,3.85%,4.45%,5.1%,2.66%,2.44%,3.97%
O=C1CC2(CCCNC2)C(=O)N1Cc1ccc(F)cc1 (stereo not given),-2.69%,11.7%,-3.81%,-5.82%,2.28%,6.95%,15.5%,0.966%,-2.5%,-0.664%
Cc1cnn(C(C)C2CC2)c1NC(=O)c1cnccn1 (stereo not given),-5.04%,0%,0.592%,1.07%,0.35%,-1.03%,16.7%,1.6%,4.88%,2.37%
COCCN1CCCN(C(=O)NC(C)Cn2cccn2)CC1 (stereo not given),0.234%,15.6%,-4.18%,-8.77%,4.3%,10.9%,14.4%,5.88%,11.8%,-2.79%
Cc1noc(C)c1CN(C)C(=O)NC1CCN(C2CC2)CC1,-1.46%,2.56%,0.345%,2.91%,-0.82%,-3.84%,-6.08%,2.39%,8.43%,3.21%
Cc1cnc(CN2CCCC(c3cc(C(F)(F)F)[nH]n3)C2)cn1 (stereo not given),-4.31%,2.67%,2.93%,-2.21%,3.55%,2.97%,10.5%,4.74%,17.9%,-4.75%
CN(C)c1cc(CNC(=O)Nc2ccc(S(C)(=O)=O)nc2)ccn1,-1.24%,10.3%,-5.84%,0.845%,1.64%,10.3%,-0.626%,6.22%,25.3%,-2.59%
